The results in this text go back to PubChem BioAssay AID2551 (National Center for Advancing Translational Sciences (NCATS), 2010).

SMILES strings stand for the structures. Screen size: about 310,000 compounds; about 17,000 (5.5%) were called active. Inconclusive results (about 11%) are left out. The call rests on the fitted dose curve; in most records, active means well fitted inhibition curve with a large enough effect; inconclusive means small, poorly fitted or top-dose-only effect, or effect the other way; inactive means no such curve, though single readings can be large or run the other way. The list comes from a sample in which actives are over-represented; it also holds similar structures and randomly drawn compounds.
On the % scale 0 is the no-effect control and ±100 the full control effect; potency means the concentration at half of the fitted maximal effect.

Sequence of Nuclear receptor ROR-gamma (Mus musculus) (P51450 whole entry, looked up, the tested form may be a part): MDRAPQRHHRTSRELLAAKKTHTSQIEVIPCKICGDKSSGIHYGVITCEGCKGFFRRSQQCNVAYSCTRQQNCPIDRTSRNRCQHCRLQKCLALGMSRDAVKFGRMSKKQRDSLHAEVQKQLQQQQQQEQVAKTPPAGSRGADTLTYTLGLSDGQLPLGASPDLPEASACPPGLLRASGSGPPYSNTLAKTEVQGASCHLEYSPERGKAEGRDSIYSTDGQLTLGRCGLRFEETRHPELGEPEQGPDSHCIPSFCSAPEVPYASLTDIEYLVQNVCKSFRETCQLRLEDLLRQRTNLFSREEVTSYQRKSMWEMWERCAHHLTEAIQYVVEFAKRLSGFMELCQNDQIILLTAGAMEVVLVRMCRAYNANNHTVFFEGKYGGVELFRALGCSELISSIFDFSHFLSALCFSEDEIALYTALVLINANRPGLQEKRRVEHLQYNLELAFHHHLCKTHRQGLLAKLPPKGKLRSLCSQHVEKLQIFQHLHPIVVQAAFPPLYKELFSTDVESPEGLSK

The target of this assay is Nuclear receptor ROR-gamma (Mus musculus) (UniProt P51450). The assay can be described thus: qHTS for inhibitors of ROR gamma transcriptional activity. Further: nearly all actives have a fitted effect of over 60% in size. Conditions: Drosophila S2 Gal4-RORgamma UAS-luciferase reporter, 20 h; series mostly up to 53.6 µM; activity change, negative = inhibition: at the top concentration. The gist of the method:
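A Gal4/UAS one-hybrid system in insect cells: metallothionein-promoter Gal4–ROR gamma fusion plus Photinus luciferase reporter. Copper sulfate 700 uM final, 20 hr ambient incubation, luminescent detection after 10 min with reagent.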
On the technique in general: Quantitative high-throughput screening tests each substance at several concentrations.
With `O=C(COc1ccccc1)NCCc1nc2ccccc2[nH]1`, the “activity change, negative = inhibition” value was 1.23% (inactive).
As for `Cc1cccc(OCc2ccc(C(=O)Nc3ccc(F)cc3)cc2)c1`, the “activity change, negative = inhibition” value was 27.9% (inactive).
Still for that read-out and setting: under `Cc1c2cnn(CC(=O)NCCCN3CC(C)CC(C)C3)c(=O)c2c(C)n1Cc1ccc(Cl)cc1` (centres undefined) stands -33.5% (inactive).
Turning to `Cc1ccc(-n2c(SCC(=O)NCCC3=CCCCC3)nc3n[nH]c(C)c3c2=N)cc1Cl`, the “activity change, negative = inhibition” value is -37.4% (inactive).
Still for that read-out and setting: the figure for `O=C(N/N=C/c1ccc([N+](=O)[O-])o1)c1cn(-c2ccccc2)nc1-c1ccc(F)cc1` is -38.7% (inactive).
Turning to `CCN1CCN(c2cc3nc(C)n(Cc4ccccc4)c(=O)c3cc2NC(=O)c2ccccc2F)CC1`, the Potency was 11.2 µM (active).
Consider `COC(=O)CSc1nccc(-c2cccs2)n1`, for which the “activity change, negative = inhibition” value was -8.26% (inactive).
On the same count and under the same terms, under `CCC(CC)c1nnc(NC(=O)C2CCN(C(=O)c3ccco3)CC2)s1` stands 35.8% (inactive).
For `O=C(CSc1ccccc1)Nc1nnc(/C=C/c2ccccc2)s1`, the Potency was 20 µM (active).
With `CN1CCN(NC(=O)Nc2ccc(Br)cc2)CC1`, the “activity change, negative = inhibition” value is 16.6% (inactive).
Same read-out and setting: under `COc1cccc(CNC(=O)c2nnn(CC(=O)Nc3cc(C)ccc3C)c2N)c1` stands -21.8% (inactive).
Same read-out and setting: under `Cc1snc(SCc2c(F)cccc2Cl)c1C#N` stands 15.7% (inactive).
Same read-out and setting: the figure for `Cc1noc(C)c1CCC(=O)N1CCCC(CO)(Cc2ccccc2)C1` (centres undefined) is 26.1% (inactive).
For the molecule `COc1cc(SC#N)ccc1N=Cc1c(C)[nH]n(-c2ccc(C)cc2)c1=O`, the Potency was 6.31 µM (active).
Turning to `CCn1ccnc1CNC(=O)CC1C(=O)NCCN1CCCc1ccccc1` (centres undefined), the “activity change, negative = inhibition” value is -26.2% (inactive).
On the same count and under the same terms, the figure for `CCCCCN(C(=O)CCC(=O)OCC(=O)NCc1ccc(OC)cc1)c1c(N)n(CCCC)c(=O)[nH]c1=O` is 12.4% (inactive); for `CCC(C)NC(=O)CCCc1ccccc1` (centres undefined) it is 16.6% (inactive).
As for `O=C(Nc1nc(-c2ccc(-c3ccccc3)cc2)cs1)c1cnccn1`, the Potency was 1.12 µM (active).
For the molecule `CCn1c(-c2ccncc2)n[nH]c1=S`, the Potency was 5.01 µM (active).
`COc1ccc(NS(=O)(=O)c2ccc3oc(SCC(N)=O)nc3c2)cc1`: the “activity change, negative = inhibition” value was 43.4% (inactive).
For the molecule `CC(=O)OCC(=O)[C@@]1(O)CC[C@@H]2[C@H]3CCC4=CC(=O)C=C[C@]4(C)[C@]3(F)[C@@H](O)C[C@@]21C`, the activity change, negative = inhibition was -4.5% [at 2.98 µM] (inactive).
Still for that read-out and setting: under `CNC(=O)NC(=O)CSc1nnc(-c2ccc(F)cc2)n1CC1CCCO1` (centres undefined) stands 10.2% (inactive).
As to `N#Cc1c(-c2ccccc2)nc(SCc2ccc([N+](=O)[O-])cc2)[nH]c1=O`, the “activity change, negative = inhibition” value is 1% (inactive).
Same read-out and setting: under `Cc1ccc(S(=O)(=O)NCCC(=O)Nc2ccc(C)c(Cl)c2)cc1C` stands 18.6% (inactive); under `COc1ccc(Cn2c(O)c(/C=C3/C=CC=N3)c(=O)[nH]c2=O)cc1`, -1.9% (inactive).
Turning to `COc1ccc(C(=O)N/N=C(\C)CC(=O)Nc2ccc(Cl)cn2)cc1`, the Potency was 5.01 µM (active).
Regarding `C=CCC1=C/C(=C\c2c(N)n3nc(CC(=O)N4CCOCC4)sc3nc2=O)C=C(OC)C1=O`, the “activity change, negative = inhibition” value is 20.9% (inactive).
Still for that read-out and setting: under `COc1ccc(NS(=O)(=O)c2ccc(NC(=S)NC(=O)CC(C)C)cc2)cc1` stands -31.3% (inactive).
As for `COc1ccc(CC(=O)NC(C)CCc2ccccc2)cc1` (centres undefined), the “activity change, negative = inhibition” value was 16.8% (inactive).
The same measure, in the same setting: under `O=C(Nc1cc(-c2nc3ncccc3o2)ccc1Cl)c1ccco1` stands -6.29% (inactive).
Consider `CCOc1ccc(C(=O)Nc2ccc(S(=O)(=O)Nc3cc(C)on3)cc2)cc1`, for which the “activity change, negative = inhibition” value was 30% (inactive).
Take `NC(=O)c1cc(S(=O)(=O)N2CCCC2)ccc1OCc1ccc(F)cc1`: the “activity change, negative = inhibition” value was 13.3% (inactive).
Same read-out and setting: the figure for `CCN1C(=NCc2ccc(OC)cc2)N[C@@H](CCc2ccccc2)[C@H](C(=O)NCc2ccc(OC)cc2)[C@H]1C` is 4.67% (inactive); for `Cc1cc(-c2n[nH]c(=S)n2-c2ccc(C)c(C)c2)no1` it is 6.4% (inactive).
With `CC1Cc2ccccc2N1C(=O)c1cc2sccc2n1Cc1ccccc1` (centres undefined), the “activity change, negative = inhibition” value was 27.1% (inactive).
`O=C(N/N=C/c1ccc(Br)o1)c1cncc(Br)c1`: the Potency was 5.62 µM (active).
Still for that read-out and setting: the figure for `O=C(N[C@@H](Cc1ccccc1)C(=O)OCc1ccccc1)c1nc[nH]c1C(=O)N[C@@H](Cc1ccccc1)C(=O)OCc1ccccc1` is 10 µM (active).
In the case of `O=C(NC(=S)N1CCc2ccccc21)c1ccco1`, the Potency was 1.41 µM (active).
As to `CC(C)OC(=O)c1ccc(COc2ccc3ccc(=O)oc3c2)o1`, the “activity change, negative = inhibition” value is 3.55% (inactive).
On the same count and under the same terms, the figure for `COc1ccc(NC(=O)CC(NC(C)c2ccccc2)C(=O)O)cc1` (centres undefined) is -12.4% (inactive); for `COc1ccc(NC(=O)Nc2cccc3cccnc23)cc1` it is 2.2% (inactive).
`O=C(Nc1ccccc1N1CCN(C(=O)c2ccccc2)CC1)c1ccco1`: the “activity change, negative = inhibition” value was 18% (inactive).
Consider `COC(=O)c1cc(C(=O)NC(C)C2CC3CCC2C3)cc([N+](=O)[O-])c1` (centres undefined), for which the “activity change, negative = inhibition” value was -8.79% (inactive).
In the case of `O=C(c1ccccc1)N1CCC(CC2CC(c3ccc(Cl)cc3)=NO2)(C(=O)NCC2CCCCC2)CC1` (centres undefined), the “activity change, negative = inhibition” value was 40.6% (inactive).
Same read-out and setting: under `COCn1c(COc2ccccc2)nc2ccccc21` stands -18.9% (inactive).
On to `Cc1cc(NC(=O)Nc2ccc(Cl)cc2)n(-c2ccccc2)n1`, for which the “activity change, negative = inhibition” value is -13.5% (inactive).
For the molecule `Cc1ccc(Nc2nc(-c3ccc(O)cc3O)cs2)nc1`, the Potency is 8.91 µM (active).
`CCCn1c(CCNc2nc(-c3ccc(OC)cc3)cs2)nc2ccccc21`: the Potency is 11.2 µM (active).
With `Nc1ccn(C2CC(O)C(CO)O2)c(=O)n1` (centres undefined), the “activity change, negative = inhibition” value is -20.3% (inactive).
Regarding `COc1cccc(OCc2cc(C(=O)N3CCN(C(=O)c4ccco4)CC3)no2)c1`, the “activity change, negative = inhibition” value is 43.6% (inactive).
Same read-out and setting: under `Cc1cc2c(=O)n(CC(=O)NCC(=O)Nc3ccc(C(C)C)cc3)cnc2s1` stands -16.7% (inactive); under `O=C(CCS(=O)(=O)c1ccc2c(c1)NC(=O)CS2)NCc1ccccc1Cl`, -16.6% (inactive).
On the same count and under the same terms, the figure for `CN(CC(=O)Nc1c(Cl)cccc1Cl)C(=O)c1ccncc1` is -13.7% (inactive).
`Cn1c2c(c(=O)n(C)c1=O)CN(Cc1ccco1)CN2`: the “activity change, negative = inhibition” value was 0% (inactive).
